Assay results: PubChem BioAssay (NCI)
This is part of a sample that, as a whole, favours compounds with a hit. Of some 83,000 tested, about 20% had one in any assay.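 Testing used 96-well plates and a 48-hour single-concentration exposure. Example: -40 means 40% of the starting cells died.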 Activity calls are given as the source filed them. How the source made its calls: active means growth percent below 10; inactive means the rest.

Assays:
Assay in all cases: NCI-60 one-dose screen, 48 h (100 = growth as untreated, 0 = no growth, -100 = all killed)
Details in all cases: 10 µM unless noted
[1] = tested on: DU-145 prostate
[2] = tested on: K-562 leukemia
[3] = tested on: MALME-3M melanoma
[4] = tested on: MDA-MB-231 breast
[5] = tested on: RXF 393 renal
[6] = tested on: SF-268 CNS
[7] = tested on: SF-295 CNS
[8] = tested on: SF-539 CNS
[9] = tested on: UACC-257 melanoma
[10] = tested on: M14 melanoma

Measured: growth

O=C(Nc1cccc([N+](=O)[O-])c1)c1ccc(Cl)c(Cl)c1
inactive: [1] 74.8% | [2] 79.9% | [3] 30.2% | [4] 80.7% | [5] 62.8% | [6] 54.4% | [7] 58.7% | [8] 83% | [9] 92.5% | [10] 93.1%

COc1cc2c(c(OC)c1)C1c3ccccc3NC(=O)N1CC2 (stereo not given)
active: [5] 9.03% | [8] -9.57% | [10] -18.6%
inactive: [1] 13.2% | [2] 12.5% | [3] 28.5% | [4] 32.2% | [6] 48.2% | [7] 13.2% | [9] 56.4%

CCc1cnn2c(NCc3ccc[n+]([O-])c3)cc(N3CCCC[C@H]3CCO)nc12
active: [1] 5.68% | [2] 1.85% | [3] -46.3% | [4] 2.67% | [5] -64.6% | [6] 3.65% | [7] 3.11% | [8] -48.1% | [9] -42.4% | [10] -42.5%

CNC(=O)c1cc(Oc2ccc3nc(NC(=O)Nc4ccc(Cl)c(C(F)(F)F)c4)sc3c2)ccn1
inactive: [1] 19.2% | [2] 47.2% | [6] 21.9% | [9] 61.4%
active: [3] -21.1% | [4] 4.76% | [5] -19.4% | [7] -10.9% | [8] -2.86% | [10] -10.4%

Cc1cc(Nc2ncnc3ccc(NC4=NC(C)(C)CO4)cc23)ccc1Oc1ccn2ncnc2c1
inactive: [1] 35.2% | [2] 10% | [6] 41.8% | [7] 52.7% | [8] 30.4%
active: [3] -8.78% | [4] -4.62% | [5] 0.527% | [9] 4.04% | [10] 8.95%

Cc1ncc(-c2ccnc(Nc3ccc(S(C)(=O)=O)cc3)n2)n1C(C)C
active: [1] 4.62% | [2] 3.66% | [3] -47.7% | [4] -8.39% | [5] -50.9% | [6] 3.67% | [7] -0.591% | [8] -65.4% | [9] -28.3% | [10] -74.5%

CNC(=O)c1ccc(Nc2ncc(C(F)(F)F)c(NCc3nccnc3N(C)S(C)(=O)=O)n2)cc1
active: [1] 7.63% | [3] -1.87% | [4] 3.13% | [5] -51.1% | [6] 2.86% | [7] 5.63% | [8] -42.7% | [9] -21.5% | [10] 8.04%
inactive: [2] 10.6%

Cc1nc2ccc(-n3ncc(C(=O)c4cc5ccccc5[nH]4)c3N)cc2[nH]1
active: [8] -2.11%
inactive: [1] 60.7% | [2] 17.4% | [3] 64.5% | [4] 53.9% | [5] 15.5% | [6] 50.5% | [7] 53.5% | [9] 79.5% | [10] 61.1%

O=C(O)c1ccc(Nc2ncc3c(n2)-c2ccc(Cl)cc2C(c2c(F)cccc2F)=NC3)cc1
inactive: [1] 72.1% | [2] 23.3% | [3] 76.5% | [4] 51.7% | [5] 43.8% | [6] 52.6% | [7] 39.3% | [8] 59.4% | [9] 46.4% | [10] 57.5%

CC(C)CC(=O)Nc1n[nH]c2c1CN(C(=O)C1CCN(C)CC1)C2(C)C
active: [4] 8.95% | [5] -37.2% | [8] -22.3%
inactive: [1] 15.2% | [2] 11.1% | [3] 34.9% | [6] 12.1% | [7] 41.6% | [9] 15.5% | [10] 22.2%

CC(C)(O)CC(=O)NCCn1ccc2ncnc(Nc3ccc(Oc4cccc(C(F)(F)F)c4)c(Cl)c3)c21
inactive: [1] 27.4% | [4] 11.9% | [6] 29.3% | [7] 31%
active: [2] 4.49% | [3] -8.01% | [5] 3.66% | [8] 8.28% | [9] -26.8% | [10] -1.37%

CC(C)(C)c1cnc(CSc2cnc(NC(=O)C3CCNCC3)s2)o1
active: [1] 7.26% | [2] 4.07% | [3] -41.1% | [4] 6.82% | [5] -51.5% | [8] -33.1% | [9] -25.5% | [10] -58.6%
inactive: [6] 12% | [7] 11.6%

C[C@]12O[C@H](C[C@]1(O)CO)n1c3ccccc3c3c4c(c5c6ccccc6n2c5c31)CNC4=O
active: [1] 3.57% | [2] 4.93% | [3] -85.3% | [4] -44.2% | [5] -90.2% | [6] -45.5% | [7] -83.8% | [8] -96.6% | [9] -77.2% | [10] -56.4%

CNc1ncc2cc(-c3cc(NC(=O)NCCC(C)(C)C)c(F)cc3C)c(C)nc2n1
inactive: [1] 32.6% | [6] 26.5% | [7] 25.5% | [8] 27.5%
active: [2] 3.92% | [3] 1.23% | [4] 1.7% | [5] -23.3% | [9] -10.3% | [10] -12.4%

CN(C)C1CCN(C(=O)c2ccc(NC(=O)Nc3ccc(-c4nc(N5CCOCC5)nc(N5CCOCC5)n4)cc3)cc2)CC1
active: [1] 2.99% [2.5 µM] | [3] -34.1% [2.5 µM] | [5] -40.4% [2.5 µM] | [7] -31.1% [2.5 µM] | [8] -53% [2.5 µM] | [9] -40% [2.5 µM] | [10] 7.46% [2.5 µM]
inactive: [2] 14.4% [2.5 µM] | [4] 17.2% [2.5 µM] | [6] 10.6% [2.5 µM]

COC[C@@H](C)n1c(C2CCOCC2)nc2c1C1C=C(OC)C(c3c(C)noc3C)=CC1N=C2 (stereo not given in full)
inactive: [1] 65.5% | [2] 33.6% | [3] 41.2% | [4] 25% | [5] 55.9% | [6] 62.4% | [7] 45.4% | [8] 34.5% | [9] 41.4% | [10] 42.4%

C[C@@H](Nc1cc(F)cc(F)c1)c1cc(C(=O)N(C)C)cc2c(=O)cc(N3CCOCC3)oc12
inactive: [1] 68.2% | [2] 87.6% | [3] 68.9% | [4] 82.4% | [6] 56.8% | [7] 14.8% | [8] 24.1% | [9] 35.2% | [10] 69.2%
active: [5] -16.4%

C=CC(=O)N1CCC[C@@H](n2nc(-c3ccc(Oc4ccccc4)cc3)c3c(N)ncnc32)C1
inactive: [1] 47.9% | [3] 86.8% | [4] 56.4% | [5] 11% | [6] 42% | [7] 60.7% | [8] 32.9% | [9] 26.4% | [10] 41.9%
active: [2] 8.51%

Nc1ccc(S(=O)(=O)O)c2cc(S(=O)(=O)O)cc(O)c12
inactive: [1] 105% | [2] 117% | [3] 109% | [4] 106% | [5] 114% | [6] 111% | [7] 110% | [8] 95.8% | [9] 109% | [10] 90.7%

C=CC(=O)Nc1cccc(Nc2nc(Nc3ccc(N4CCN(C(C)=O)CC4)cc3OC)ncc2C(F)(F)F)c1
active: [5] -11.2%
inactive: [1] 16.7% | [2] 18.7% | [3] 22.2% | [4] 21.7% | [6] 24.1% | [7] 39.5% | [8] 18.6% | [9] 24.5% | [10] 16.9%

COc1cccc(Nc2ncnn3ccc(CN4CC[C@@H](N)[C@H](O)C4)c23)c1
active: [2] 2.52% | [5] -41.4% | [8] -2.77%
inactive: [1] 27.1% | [3] 86.4% | [4] 31.3% | [6] 45.1% | [7] 72.9% | [9] 76.1% | [10] 96%

O=C(NOCCO)c1cc(CN2OCCCC2=O)c(F)c(F)c1Nc1ccc(I)cc1F
inactive: [1] 56.7% | [2] 31.2% | [4] 32.2% | [5] 24.9% | [6] 67.5% | [7] 71.6% | [8] 55.4%
active: [3] -2.48% | [9] -13.2% | [10] 9.12%

O=C1CCC(=O)CC1
inactive: [1] 110% | [2] 96.7% | [3] 110% | [4] 105% | [5] 113% | [6] 98.8% | [7] 101% | [8] 95.3% | [9] 89.4% | [10] 98.1%

Nc1cc(C(F)(F)F)c(-c2cc(N3CCOCC3)nc(N3CCOCC3)n2)cn1
active: [1] 3.11% | [2] 0.801% | [3] -60.8% | [4] -1.72% | [5] -39.7% | [6] 6.65% | [7] -46.8% | [8] -57% | [9] -49.5% | [10] -62.1%

O=C(O)c1ccc2c(c1)nc(Nc1cccc(Cl)c1)c1ccncc12
active: [2] 8.63% | [3] -10.2% | [4] 3.58% | [5] -9.7% | [7] 6.7% | [8] -23.8% | [9] -7.85% | [10] -0.117%
inactive: [1] 33.7% | [6] 14.8%

NC1(c2ccc(-c3nc4ccn5c(=O)[nH]nc5c4cc3-c3ccccc3)cc2)CCC1
inactive: [1] 60.9% | [4] 37.4% | [6] 52.3%
active: [2] -16.8% | [3] -70.8% | [5] -21.7% | [7] -65.5% | [8] -80.9% | [9] -67.6% | [10] -66.5%
